# Test results from PubChem BioAssay (NCI).
# Compounds without any hit were thinned out: in the full panel of roughly 83,000, 20% have a hit.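 Interpretation: 100, growth as untreated; towards 0, rising growth inhibition; 0, no net growth; 0 to -100, cell death. Compounds scoring below 10 were considered active.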 Calls of active or inactive are those of the source.
# Test system: KM12 colon
# Experiment: NCI-60 one-dose screen, 48 h (100 = growth as untreated, 0 = no growth, -100 = all killed)
# Settings: 10 µM unless noted
row,Compound,growth
1,OC1CCN(CCCOc2c3ccc(Cl)cc3nc3c2oc2ccccc23)CC1,-16.1% (active)
2,CC(C)(C)Nc1nc2c(OCCc3ccccc3)cccn2c1-c1cccc(F)c1,4.77% (active)
3,COc1cc(/C=C/C(=O)c2cc(OC)c(OC)c(OC)c2)ccc1OCc1ccccc1,11.3% (inactive)
4,C#Cc1nc(C2=C(C)C(OC(C)=O)/C(=N/OC(C)=O)C2)cs1 (stereo not given),-19.7% (active)
5,COc1ccc(/C=N/NC(=O)c2[nH]c3ccc(Br)cc3c2-c2ccccc2)s1,3.72% (active)
